Results filed as inconclusive are left out. Where a call stands in place of a potency, no number is given. Activity calls are given as the source filed them. Calls come from the whole dose curve; as a rule, active = well fitted curve in the direction sought with a large enough effect in the repeat runs; inconclusive = weak or mixed curves; inactive = no such curve, though single readings can be large; an effect the other way counts as inactive or inconclusive.

The source of these data is PubChem BioAssay (Tox21).
Potency is the fitted concentration of half-maximal effect.

Tested on in one assay: not listed separately
In words: qHTS assay to identify aromatase inhibitors - cell viability counter screen (AID 743084).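 Note: cells stimulated with testosterone during compound exposure; nearly all actives have a fitted effect of over 55% in size.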 The following applies: MCF-7 aro ERE viability, CellTiter-Fluor, 24 h; series mostly up to 70.3 µM. (In general: In qHTS, concentration-response curves come from the screen itself.)
On to `CC1(C)C[C@@H]1C(=O)N/C(=C\CCCCSC[C@H](N)C(=O)O)C(=O)O`, for which the Potency entry was “inactive”.

Consider `Cc1cc(-c2ccc(N=Nc3ccc4c(S(=O)(=O)O)cc(S(=O)(=O)O)c(N)c4c3O)c(C)c2)ccc1N=Nc1ccc2c(S(=O)(=O)O)cc(S(=O)(=O)O)c(N)c2c1O`, for which the Potency was 23.7 µM (active).

Turning to `O=C1c2ccccc2C(=O)C1c1ccc(F)cc1`, the Potency entry was “inactive”.

Turning to `CC(=O)OCC(=O)[C@@]1(O)CC[C@H]2[C@@H]3C[C@H](C)C4=CC(=O)C=C[C@]4(C)[C@H]3[C@@H](O)C[C@@]21C`, the Potency result was “inactive”.

For the molecule `CC(C)c1ccc2sc3ccccc3c(=O)c2c1`, the Potency entry is “inactive”.

Turning to `CC(=O)Oc1cc(C(F)(F)F)ccc1C(=O)O`, the Potency result was “inactive”.

`N[C@H](C(=O)O)[C@@H]1CC(Cl)=NO1`: the Potency result was “inactive”.

Regarding `NCc1cccc(C2CCN(C(=O)c3ccc(C#Cc4ccccc4F)o3)CC2)c1`, the Potency is 61.1 µM (active).

As to `CC1CCCCN1CCCOC(=O)c1ccccc1` (stereo unspecified), the Potency result was “inactive”.

For `O=C1CCC(c2ccc(-n3ccnc3)cc2)=NN1`, the Potency entry was “inactive”.

For `COc1cc(/C=C/C(=O)CC(=O)/C=C/c2ccc(O)c(OC)c2)ccc1O`, the Potency result was “inactive”.

Take `CSCC[C@H](NC(=O)[C@H](Cc1ccc(OS(=O)(=O)O)cc1)NC(=O)[C@@H](N)CC(=O)O)C(=O)NCC(=O)N[C@@H](Cc1c[nH]c2ccccc12)C(=O)N[C@@H](CCSC)C(=O)N[C@@H](CC(=O)O)C(=O)N[C@@H](Cc1ccccc1)C(N)=O`: the Potency result was “inactive”.

As for `O=C1OC(=O)c2cc(-c3ccc4c(c3)C(=O)OC4=O)ccc21`, the Potency entry was “inactive”.

In the case of `CCOc1ccc([N+](=O)[O-])cc1`, the Potency was 55.3 µM (active).

As for `C=N[C@@H](C(=O)N[C@@H]1C(=O)N2[C@@H]1SC(C)(C)[C@@H]2C(=O)O)c1ccccc1`, the Potency result was “inactive”.

Turning to `CN(C)CCc1c[nH]c2ccc(Cn3cncn3)cc12`, the Potency entry is “inactive”.

For the molecule `FC(F)(F)COCC(F)(F)F`, the Potency entry is “inactive”.

On to `CCCCCCCCCC[N+](C)(CCCCCCCCCC)CCC[Si](OC)(OC)OC`, for which the Potency is 61.1 µM (active).

Regarding `N[C@@H](Cc1ccc(O)c(O)c1)C(=O)O`, the Potency result is “inactive”.

Regarding `C[C@@H]1C[C@H]2[C@@H]3C[C@H](F)C4=CC(=O)C=C[C@]4(C)[C@@]3(Cl)[C@@H](O)C[C@]2(C)[C@H]1C(=O)COC(=O)C(C)(C)C`, the Potency result was “inactive”.

As to `NC(N)=NCCCCN=C(N)N`, the Potency result was “inactive”.

As to `NC(=O)CC[C@@H]1NC(=O)[C@H](Cc2ccccc2)NC(=O)[C@H](Cc2ccc(O)cc2)NC(=O)[C@@H](N)CSSC[C@@H](C(=O)N2CCC[C@H]2C(=O)N[C@@H](CCCN=C(N)N)C(=O)NCC(N)=O)NC(=O)[C@H](CC(N)=O)NC1=O`, the Potency result is “inactive”.

As for `Cc1c(N)nc([C@H](CC(N)=O)NC[C@H](N)C(N)=O)nc1C(=O)N[C@H](C(=O)N[C@H](C)[C@@H](O)[C@H](C)C(=O)N[C@H](C(=O)NCCc1nc(-c2nc(C(=O)NCCCCN=C(N)N)cs2)cs1)[C@@H](C)O)[C@@H](O[C@@H]1O[C@@H](CO)[C@@H](O)[C@H](O)[C@@H]1O[C@H]1O[C@H](CO)[C@@H](O)[C@H](OC(N)=O)[C@@H]1O)c1cnc[nH]1`, the Potency entry is “inactive”.

Turning to `CCC(NC(C)C)C(O)c1ccc(O)c(O)c1` (stereo unspecified), the Potency entry was “inactive”.

Regarding `CCCCCCOC(=O)c1cccnc1`, the Potency result was “inactive”.

Take `CC(C)C[C@H](NC(=O)[C@@H](COC(C)(C)C)NC(=O)[C@H](Cc1ccc(O)cc1)NC(=O)[C@H](CO)NC(=O)[C@H](Cc1c[nH]c2ccccc12)NC(=O)[C@H](Cc1cnc[nH]1)NC(=O)[C@@H]1CCC(=O)N1)C(=O)N[C@@H](CCCN=C(N)N)C(=O)N1CCC[C@H]1C(=O)NNC(N)=O`: the Potency entry is “inactive”.

Regarding `CC(=O)OCC1=C(C(=O)O)N2C(=O)[C@@H](NC(=O)Cc3ccccc3)[C@H]2SC1`, the Potency entry was “inactive”.

Take `NS(=O)(=O)c1cc(Cl)c(Cl)c(S(N)(=O)=O)c1`: the Potency result was “inactive”.

Turning to `O=c1[nH]c(=O)n([C@H]2C[C@H](O)[C@@H](CO)O2)cc1/C=C/Br`, the Potency entry is “inactive”.

For `C[C@H]1O[C@@H](O[C@H]2CC[C@@]3(C)[C@H](CC[C@@H]4[C@@H]3C[C@@H](O)[C@]3(C)[C@@H](C5=CC(=O)OC5)CC[C@]43O)C2)C[C@H](O)[C@@H]1O[C@H]1C[C@H](O)[C@H](O[C@H]2C[C@H](O)[C@H](O[C@@H]3O[C@H](CO)[C@@H](O)[C@H](O)[C@H]3O)[C@@H](C)O2)[C@@H](C)O1`, the Potency entry is “inactive”.

For the molecule `Oc1ccc(Cl)c2c1CCC2`, the Potency entry was “inactive”.

For `N[C@H](CO)C(=O)O`, the Potency entry was “inactive”.

As for `CC1(C)S[C@@H]2[C@H](NC(=O)[C@H](N)c3ccc(O)cc3)C(=O)N2[C@H]1C(=O)O`, the Potency entry is “inactive”.

For the next assay, the target named is Aryl hydrocarbon receptor (Homo sapiens) (UniProt P35869). The experiment in a line: qHTS assay to identify small molecule that activate the aryl hydrocarbon receptor (AhR) signaling pathway (AID 743085). Note: nearly all actives have a fitted effect of over 15% in size. To be noted: HepG2 AhR-luc (HG2L7.5c1), luciferase, 24 h; series mostly up to 70.3 µM. The gist of the method: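 Luminescence read-out: ONE-Glo reagent, 30 min at room temperature, in HG2L7.5c1 HepG2 reporter cells treated 24 h at 37C. Viability was measured beforehand by CellTiter-Fluor fluorescence after 30 min at 37C.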
Sequence of Aryl hydrocarbon receptor (Homo sapiens) (P35869 whole entry, looked up): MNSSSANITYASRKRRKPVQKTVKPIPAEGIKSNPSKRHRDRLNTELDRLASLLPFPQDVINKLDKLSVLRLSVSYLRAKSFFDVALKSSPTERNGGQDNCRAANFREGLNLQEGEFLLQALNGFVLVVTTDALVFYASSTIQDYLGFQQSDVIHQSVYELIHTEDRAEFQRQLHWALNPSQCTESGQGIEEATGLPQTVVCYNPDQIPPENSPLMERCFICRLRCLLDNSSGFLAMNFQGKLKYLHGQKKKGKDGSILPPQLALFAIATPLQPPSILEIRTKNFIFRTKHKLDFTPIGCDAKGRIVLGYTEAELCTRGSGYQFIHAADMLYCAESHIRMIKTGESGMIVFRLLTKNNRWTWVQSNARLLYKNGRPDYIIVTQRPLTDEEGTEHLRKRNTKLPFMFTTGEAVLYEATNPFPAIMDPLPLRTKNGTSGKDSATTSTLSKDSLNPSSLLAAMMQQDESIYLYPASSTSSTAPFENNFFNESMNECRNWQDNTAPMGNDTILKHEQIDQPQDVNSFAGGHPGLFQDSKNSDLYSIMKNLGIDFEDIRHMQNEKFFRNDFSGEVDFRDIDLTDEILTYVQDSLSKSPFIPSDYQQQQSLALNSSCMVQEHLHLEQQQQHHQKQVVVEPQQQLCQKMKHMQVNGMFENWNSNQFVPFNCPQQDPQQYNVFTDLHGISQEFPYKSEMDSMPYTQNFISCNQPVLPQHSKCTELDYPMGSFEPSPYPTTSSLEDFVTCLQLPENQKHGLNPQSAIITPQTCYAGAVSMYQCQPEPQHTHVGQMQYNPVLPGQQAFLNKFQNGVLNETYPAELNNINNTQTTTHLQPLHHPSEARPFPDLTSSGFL
As to `CC1(C)C[C@@H]1C(=O)N/C(=C\CCCCSC[C@H](N)C(=O)O)C(=O)O`, the Potency result is “inactive”.

As for `Cc1cc(-c2ccc(N=Nc3ccc4c(S(=O)(=O)O)cc(S(=O)(=O)O)c(N)c4c3O)c(C)c2)ccc1N=Nc1ccc2c(S(=O)(=O)O)cc(S(=O)(=O)O)c(N)c2c1O`, the Potency result was “inactive”.

Consider `Clc1nc(C(Cl)(Cl)Cl)c(Cl)c(Cl)c1Cl`, for which the Potency was 61.1 µM (active).

With `CC(=O)OCC(=O)[C@@]1(O)CC[C@H]2[C@@H]3C[C@H](C)C4=CC(=O)C=C[C@]4(C)[C@H]3[C@@H](O)C[C@@]21C`, the Potency result was “inactive”.

Regarding `CC(C)c1ccc2sc3ccccc3c(=O)c2c1`, the Potency was 30.6 µM (active).

As to `CC(=O)Oc1cc(C(F)(F)F)ccc1C(=O)O`, the Potency result was “inactive”.

For the molecule `N[C@H](C(=O)O)[C@@H]1CC(Cl)=NO1`, the Potency result is “inactive”.

On to `NCc1cccc(C2CCN(C(=O)c3ccc(C#Cc4ccccc4F)o3)CC2)c1`, for which the Potency result is “inactive”.

On to `CC1CCCCN1CCCOC(=O)c1ccccc1` (stereo unspecified), for which the Potency result was “inactive”.

With `O=C1CCC(c2ccc(-n3ccnc3)cc2)=NN1`, the Potency was 5.96 µM (active).

In the case of `COc1cc(/C=C/C(=O)CC(=O)/C=C/c2ccc(O)c(OC)c2)ccc1O`, the Potency entry is “inactive”.

With `CSCC[C@H](NC(=O)[C@H](Cc1ccc(OS(=O)(=O)O)cc1)NC(=O)[C@@H](N)CC(=O)O)C(=O)NCC(=O)N[C@@H](Cc1c[nH]c2ccccc12)C(=O)N[C@@H](CCSC)C(=O)N[C@@H](CC(=O)O)C(=O)N[C@@H](Cc1ccccc1)C(N)=O`, the Potency result is “inactive”.

Consider `O=C1OC(=O)c2cc(-c3ccc4c(c3)C(=O)OC4=O)ccc21`, for which the Potency entry was “inactive”.

As to `CCOc1ccc([N+](=O)[O-])cc1`, the Potency entry is “inactive”.

In the case of `C=N[C@@H](C(=O)N[C@@H]1C(=O)N2[C@@H]1SC(C)(C)[C@@H]2C(=O)O)c1ccccc1`, the Potency result was “inactive”.

Regarding `CN(C)CCc1c[nH]c2ccc(Cn3cncn3)cc12`, the Potency result is “inactive”.

For `FC(F)(F)COCC(F)(F)F`, the Potency entry is “inactive”.

Regarding `CCCCCCCCCC[N+](C)(CCCCCCCCCC)CCC[Si](OC)(OC)OC`, the Potency entry is “inactive”.

Regarding `N[C@@H](Cc1ccc(O)c(O)c1)C(=O)O`, the Potency entry was “inactive”.

For the molecule `CC(Cc1ccc(O)c(O)c1)C(C)Cc1ccc(O)c(O)c1` (stereo unspecified), the Potency entry was “inactive”.

With `O=C1OC(O)C(C(Cl)Cl)=C1Cl` (stereo unspecified), the Potency result is “inactive”.

For `NC(=O)CC[C@@H]1NC(=O)[C@H](Cc2ccccc2)NC(=O)[C@H](Cc2ccc(O)cc2)NC(=O)[C@@H](N)CSSC[C@@H](C(=O)N2CCC[C@H]2C(=O)N[C@@H](CCCN=C(N)N)C(=O)NCC(N)=O)NC(=O)[C@H](CC(N)=O)NC1=O`, the Potency result was “inactive”.

With `Cc1c(N)nc([C@H](CC(N)=O)NC[C@H](N)C(N)=O)nc1C(=O)N[C@H](C(=O)N[C@H](C)[C@@H](O)[C@H](C)C(=O)N[C@H](C(=O)NCCc1nc(-c2nc(C(=O)NCCCCN=C(N)N)cs2)cs1)[C@@H](C)O)[C@@H](O[C@@H]1O[C@@H](CO)[C@@H](O)[C@H](O)[C@@H]1O[C@H]1O[C@H](CO)[C@@H](O)[C@H](OC(N)=O)[C@@H]1O)c1cnc[nH]1`, the Potency result is “inactive”.

With `CC[C@@H](C(=O)[C@@H](C)[C@@H](O)[C@H](C)CCc1ccc(C)c(O)c1C(=O)O)[C@H]1O[C@](CC)([C@H]2CC[C@](O)(CC)[C@H](C)O2)C[C@@H]1C`, the Potency result is “inactive”.

For the molecule `CCC(NC(C)C)C(O)c1ccc(O)c(O)c1` (stereo unspecified), the Potency entry is “inactive”.

As for `CCCCCCOC(=O)c1cccnc1`, the Potency entry is “inactive”.

Consider `CC(C)C[C@H](NC(=O)[C@@H](COC(C)(C)C)NC(=O)[C@H](Cc1ccc(O)cc1)NC(=O)[C@H](CO)NC(=O)[C@H](Cc1c[nH]c2ccccc12)NC(=O)[C@H](Cc1cnc[nH]1)NC(=O)[C@@H]1CCC(=O)N1)C(=O)N[C@@H](CCCN=C(N)N)C(=O)N1CCC[C@H]1C(=O)NNC(N)=O`, for which the Potency entry is “inactive”.

Take `CC(=O)OCC1=C(C(=O)O)N2C(=O)[C@@H](NC(=O)Cc3ccccc3)[C@H]2SC1`: the Potency result is “inactive”.

On to `NS(=O)(=O)c1cc(Cl)c(Cl)c(S(N)(=O)=O)c1`, for which the Potency entry is “inactive”.

`O=c1[nH]c(=O)n([C@H]2C[C@H](O)[C@@H](CO)O2)cc1/C=C/Br`: the Potency entry was “inactive”.

As to `C[C@H]1O[C@@H](O[C@H]2CC[C@@]3(C)[C@H](CC[C@@H]4[C@@H]3C[C@@H](O)[C@]3(C)[C@@H](C5=CC(=O)OC5)CC[C@]43O)C2)C[C@H](O)[C@@H]1O[C@H]1C[C@H](O)[C@H](O[C@H]2C[C@H](O)[C@H](O[C@@H]3O[C@H](CO)[C@@H](O)[C@H](O)[C@H]3O)[C@@H](C)O2)[C@@H](C)O1`, the Potency result is “inactive”.

As for `N[C@H](CO)C(=O)O`, the Potency result is “inactive”.

On to `CC1(C)S[C@@H]2[C@H](NC(=O)[C@H](N)c3ccc(O)cc3)C(=O)N2[C@H]1C(=O)O`, for which the Potency entry was “inactive”.
